Measurements: PubChem BioAssay AID893 (National Center for Advancing Translational Sciences (NCATS), 2007)
In all, about 75,000 compounds went through this assay and about 5,700 (7.6%) were called active. Not shown: some 7% with an inconclusive outcome. Calls follow the shape of the dose curve; as a rule, active = well fitted inhibition curve with a large enough effect; inconclusive = small, poorly fitted or top-dose-only effect; inactive = no such curve, though single readings can be large or run the other way. For the sample, actives were picked, then their nearest neighbours and some compounds at random.

target: 3-hydroxyacyl-CoA dehydrogenase type-2 (Homo sapiens) (UniProt Q99714); test: qHTS Assay for Inhibitors of HSD17B4, hydroxysteroid (17-beta) dehydrogenase 4; conditions: recombinant HSD17B10, NADH fluorescence kinetic; series mostly up to 57.1 µM; activity change, negative = inhibition: at the top concentration;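 also: the protocol describes HADH2 (HSD17B10) and not the HSD17B4 of the title; nearly all actives have a fitted effect of over 70% in size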
How it was run: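 Enzyme plus compound, 15 min room temperature; substrate mix added (NAD+ 1 mM, beta-hydroxybutyryl-CoA 90 uM final); plates read kinetically for NADH fluorescence. HADH2 was His-tagged, E. coli-derived, 20 nM.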
% is scaled to controls: 0 for no effect and ±100 for the full control effect; potency is read from the fitted curve at half-maximal effect.

Row | SMILES | activity change, negative = inhibition | Potency
1 | N#Cc1cccc(-c2nc3cnc(N4CCNCC4)nc3n(C3CC3)c2=O)c1 | – | 3.98 µM (active)
2 | CSc1ccc(-c2c(C#N)c(N)nc3c2c(C)nn3-c2ccccc2)cc1 | – | 31.6 µM (active)
3 | O=C(c1cccc(C(=O)N2CCc3ccccc32)n1)N1CCc2ccccc21 | – | inactive
4 | CC(=O)OCC(=O)[C@@]1(O)CCC2C3CCC4=CC(=O)CC[C@@]4(C)[C@]3(F)C(O)C[C@]21C (some centres undefined) | 0.147% (inactive) | –
5 | CC(C)(C)c1nc(NCC2CCCO2)c2nnn(Cc3ccccc3)c2n1 (centres undefined) | – | inactive
6 | Cn1nnc2cc(C(=O)NCCC3=CCCCC3)ccc21 | -1.07% (inactive) | –
7 | C#CCC(C(=O)OC)(C(=O)OC)C(C[N+](=O)[O-])c1ccccc1 (centres undefined) | -8.6% [at 11.4 µM] (inactive) | –
8 | CC(=O)OCC(=O)C1CCC2C3CCC4=CC(=O)CC[C@@]4(C)C3CC[C@]12C (some centres undefined) | 2.78% (inactive) | –
9 | CC(=NCC1CCCO1)c1c(O)[nH]c(=O)[nH]c1=O (centres undefined) | 1.09% (inactive) | –
10 | CCN(CC)CCCCn1c(-c2ccccc2)nc2c(N3CCOCC3)nc(C)nc21 | – | 20 µM (active)
11 | COCCn1c(=O)c(-c2ccc(OC)cc2)nc2cnc(Oc3cccc(Cl)c3)nc21 | -646% [at 57.1 µM, above what the read-out allows, likely interference] (inactive) | –
12 | CC(C(=O)N1CCOCC1)N1c2cccc3cccc(c23)S1(=O)=O (centres undefined) | – | 31.6 µM (active)
13 | COCCNC(=O)C(c1ccc(C)o1)N(Cc1ccccc1)C(=O)Cn1nnc2ccccc21 (centres undefined) | 8.67% (inactive) | –
14 | CCN1C(=O)c2cccc3c(N)ccc1c23 | 0.994% (inactive) | –
15 | O=S(=O)(O)CCN1CCOCC1 | 1.92% (inactive) | –
16 | CCCC(Cl)CCCC(Cl)CCC(Cl)CCC(Cl)CCC(Cl)CCCC(Cl)CCC (centres undefined) | -1.3% (inactive) | –
17 | CC1CCCC(NC(=O)CSc2nccn2C)C1C (centres undefined) | 2.63% (inactive) | –
18 | O=C(Nc1cccc(OCC(=O)N2CCOCC2)c1)C1CCCCC1 | 10.2% (inactive) | –
19 | Cc1noc(NS(=O)(=O)c2ccc(NC(=O)C34CCC(CC3)C4)cc2)c1C | 8.81% (inactive) | –
20 | Cc1occc1C(=O)Nc1nnc(-c2ccncc2)s1 | – | 31.6 µM (active)
21 | O=C(Nc1cccc2c1CCCC2)C1CCN(C(=O)NC2CCCCC2)CC1 | -3.12% (inactive) | –
22 | COc1ccc(OCCCC(=O)Nc2nnc(C3CCCO3)s2)cc1 (centres undefined) | -0.481% (inactive) | –
23 | CN(C)/C=C1/Nc2ccccc2C1=O | -21.3% (inactive) | –

Row | SMILES | activity change, negative = inhibition | Potency
24 | CC(C(=O)Nc1ccccc1-c1ccccc1)N1CCOCC1 (centres undefined) | 12.3% (inactive) | –
25 | COc1cc(Cl)cc(C2NC(=O)NC(C)=C2C(=O)NCc2ccccc2)c1O (centres undefined) | 8.34% (inactive) | –
26 | COC(=O)c1ccc(NC(=O)CSc2nnc(-c3ccncc3)n2C)cc1 | 3.29% (inactive) | –
27 | Cc1cccc(Br)c1 | 2.64% (inactive) | –
28 | O=C(NCc1ccccn1)Nc1ccc(F)cc1 | 7.82% (inactive) | –
29 | CC(C)OC(=O)CN1C(=O)c2ccccc2C1=O | 7.56% (inactive) | –
30 | CCC(=O)Nc1ccc(C(=O)Nc2ccc3c(c2)C(=O)N(CC2CCCO2)C3=O)cc1 (centres undefined) | – | 31.6 µM (active)
31 | Cc1cc2nc(-c3ccc(NC(=O)c4cccnc4)cc3)oc2cc1C | 435% (inactive) | –
32 | C=C(C)C1CC=C(C)C(O)C1 (centres undefined) | 4.89% (inactive) | –
33 | CCC(C(=O)NC1CCCC1)N(C(=O)c1snc(C(N)=O)c1N)c1ccc2c(c1)OCCO2 (centres undefined) | -17.9% (inactive) | –
34 | O=C(Nc1cccnc1)c1ccc2c(c1)OCO2 | -2.27% (inactive) | –
35 | Nc1nc2[nH]c(=O)c(=O)[nH]c2c(=O)[nH]1 | -3.46% (inactive) | –
36 | COc1ccc(OC)c(S(=O)(=O)Nc2ccccc2F)c1 | 3.76% (inactive) | –
37 | O=C(CC1Nc2ccccc2NC1=O)Nc1ccccc1 (centres undefined) | – | 25.1 µM (active)
38 | Cc1nc2cnc(N3CCNCC3)nc2n(CCc2ccccc2)c1=O | – | 25.1 µM (active)
39 | CCCc1[nH]nc2c1C(c1ccc(OC(=O)c3ccco3)cc1)C(C#N)=C(N)O2 (centres undefined) | 3.66% (inactive) | –
40 | COC(=O)c1cn(CC(=O)NCc2cccs2)c2ccccc12 | -2.79% (inactive) | –
41 | Cc1ccc(C(CC(=O)O)Nc2nc(N3CCCCC3)nc(N3CCCCC3)n2)cc1 (centres undefined) | -1.92% (inactive) | –
42 | Fc1ccc2[nH]c3c(N4CCSCC4)ncnc3c2c1 | – | 25.1 µM (active)
43 | COc1cccc(NC(=O)C(C)Oc2ccccc2)c1 (centres undefined) | -0.198% (inactive) | –
44 | CCOC(=O)c1cnc(-n2nc(C)cc2C)nc1-n1nc(C)cc1C | -10.5% (inactive) | –
45 | COc1cc2[nH]c(=O)n(CCC(=O)NC3CCN(Cc4ccccc4)CC3)c(=O)c2cc1OC | -23.8% (inactive) | –
46 | C/C(O)=C\c1nc(=O)c2c(C)cc(C)nc2n1-c1ccccc1 | -1.92% (inactive) | –

Row | SMILES | activity change, negative = inhibition | Potency
47 | Oc1ccc2c(c1)OCC1c3cc4c(cc3OC21)OCO4 (centres undefined) | -0.88% (inactive) | –
48 | COc1cccc(N(CC(=O)Nc2cccc(N(C)S(C)(=O)=O)c2)S(C)(=O)=O)c1 | – | inactive
49 | CCOCCCNC(=O)c1c[nH]c2cc(C)ccc2c1=O | -2.6% (inactive) | –
50 | O=C(O)C(O)[C@@](O)(Cc1ccc(O)cc1)C(=O)O (some centres undefined) | -0.363% (inactive) | –
51 | COCCNc1ncnc2ccc(-c3ccccc3CN(C)C)cc12 | 4.95% (inactive) | –
52 | COC(=O)[C@@H]1C[C@H]2CC[C@H](O)C[C@H]2N1Cc1ccc(N2CCN(C)CC2)cc1 | 3.6% (inactive) | –
53 | CCOC(=O)N/N=C1/C[C@@H](O)[C@@H](O)[C@@H]2[C@@H]3C(=O)N(CC)C(=O)[C@H]3CC[C@H]12 | 7.25% [at 11.4 µM] (inactive) | –
54 | CCc1c(C)nc2cc(-c3cccs3)[nH]n2c1=O | – | 31.6 µM (active)
55 | COc1c(C(=O)N2CCCC2)ccc2ccccc12 | 4.92% (inactive) | –
56 | CCc1nc2oc3ccccc3c(=O)c2c(=O)n1Cc1ccc(OC)cc1 | -5.68% (inactive) | –
57 | O=C(c1csnn1)N1CCC2(CCN(Cc3nccs3)CC2)CC1 | -2.61% (inactive) | –
58 | Oc1ccccc1CNCc1ccccc1O | -0.327% [at 11.4 µM] (inactive) | –
59 | O=C(O)C1CCN(S(=O)(=O)N2CCOCC2)CC1 | 12.1% (inactive) | –
60 | c1ccc(-c2[nH]ncc2-c2nc3ccccc3[nH]2)cc1 | – | 12.6 µM (active)
61 | CCN(CC)S(=O)(=O)c1cc(C(=O)Nc2ccccn2)ccc1C | 4.29% (inactive) | –
62 | COc1cccc2sc(Nc3nc(C)c(C(C)=O)s3)nc12 | -6.55% (inactive) | –
63 | CCOC(=O)c1cc(C)sc1NC(=O)C1CCC1 | -15.9% (inactive) | –
64 | Cc1csc(NC(=O)NC2(C(F)(F)F)Oc3ccccc3O2)n1 | – | 25.1 µM (active)
65 | CCCCN(C)C(=O)C1CCN(Cc2ccccn2)CC1 | 5.92% (inactive) | –
66 | COc1ccc(-n2nnc3c(=O)n(CC(=O)OCc4ccccc4)cnc32)cc1 | 1.02% (inactive) | –
67 | CC(C)c1cc(CN(C)C)c(O)c(C(C)(C)C)c1 | 5.05% [at 11.4 µM] (inactive) | –
68 | Cc1c(CN2CCC(C)CC2)c(=O)n(-c2ccccc2)n1C | 0.527% (inactive) | –
69 | O=C(CS(=O)(=O)Cc1ccccc1)NCC1CCCO1 (centres undefined) | 2.9% (inactive) | –
